According to PubChem BioAssay (NCI):
The panel holds about 83,000 compounds, 20% with a hit somewhere; the sample as a whole holds those more often.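 Each cell line was grown in a 96-well plate and treated with one concentration of compound for 48 hours. Values below 10 were considered active.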 A number with no mark means an inactive call. Calls of active or inactive are those of the source.

Each compound was assayed on HCT-15 colon (assay: NCI-60 one-dose screen, 48 h (100 = growth as untreated, 0 = no growth, -100 = all killed)). Details: 10 µM unless noted.
In the case of `NCCCOc1cc2ccccc2cc1C(=O)Nc1ccc(Cl)cc1OC(=O)c1cc2ccccc2cc1OCCCN`, the growth is reported as -82.2% (active).
For `CCCCCCCCCCCCCCCCNC(=S)N/N=C/c1ccc(O)cc1O`, the growth was 50.7%.
Compound `CC1(C)N=C(N)N=C(N)N1c1cccc(CCCCOc2ccccc2)c1` has a growth of 58.5%.
With `CCCC(C)c1cc(Cc2cc(Cl)cc(Cl)c2O)c(O)c(Cc2cc(Cl)cc(Cl)c2O)c1` (stereo not given) the growth was 6.15% (active).
`Oc1ccc(Br)cc1/C=N/NC(=S)NC12CC3CC(CC(C3)C1)C2` was tested, and the growth was 9.35% (active).
`Cc1ccc([C@@H]2C[C@H](O)Cc3ccccc3N2)s1` gave a growth of 94.1%.
`Cc1c(Cc2ccccc2)c(=O)oc2c(C)c(OCC(=O)n3nc(C#N)cc3N)ccc12` gave a growth of 103%.
Compound `N#CCc1ncc(-c2ccc(C(F)(F)F)cc2)c(NC2CCCCCC2)n1` has a growth of 22.1% [100 µM].
With `CCC1(CC)C(OC)NC(Br)=C(C#N)C1(C#N)C(N)=O` (stereo not given) the growth was 114%.
Work on `CC1(C)Oc2cc3oc(=O)ccc3cc2C[C@@H]1OCCOS(=O)(=O)c1ccc(C#N)cc1` yielded a growth of 92.7%.
Compound `CC(C)CCCCCOC(=O)c1ccccc1SSc1ccccc1C(=O)OCCCCCC(C)C` has a growth of 104%.
Compound `C=C(NC(=O)[C@H](C(C)C)N(C)c1cccc2[nH]ccc12)C(=O)OC` has a growth of 95.7%.
For `O=C(NC1CCN(Cc2ccccc2)CC1)c1cc(-c2cccnc2)nc2ccc(Cl)cc12`, the growth was 9.1% (active).
In the case of `Cc1c(CN(C)C)cc(C(C)C)cc1C(C)C`, the growth is reported as 113%.
`Nc1ccc(S(=O)(=O)c2ccc(NO)cc2)cc1` was tested, and the growth was 116%.
In the case of `CCOC(=O)C1=C(C(F)(F)F)NC(=S)NC1CN1C(=O)c2ccccc2C1=O` (stereo not given), the growth is reported as 109%.
`CC(=O)NCCN` was tested, and the growth was 94%.
With `COc1ccc(Cn2cc3c(c2)-c2oncc2CC3)cc1OC` the growth was 16.3%.
`Cc1ccc(C(=O)Nc2ccc(CN3CCN(C)CC3)c(C(F)(F)F)c2)cc1C#Cc1cncc2ncccc12` was tested, and the growth was -92.9% (active).
`Cc1nc2c(nnn2-c2ccccc2)c2nc(-c3ccc(Cl)cc3)oc(=O)c12` showed a growth of 108%.
`CC(=O)Nc1nc(C)c(C(=O)N/N=C/c2cccs2)s1` gave a growth of 101%.
`CCCC(CCC)Oc1ccc(CCCC2=C(O)c3ccccc3C(=O)C2=O)cc1` showed a growth of 21.7%.
With `COc1ccc(-c2cc(C#N)c(NNC(C)=O)[nH]2)cc1` the growth was 117%.
Compound `CCCCCCCCCCCCCCCCCC(=O)Nc1ccc(O)cc1` has a growth of 110%.
In the case of `COc1ccc2c(N)ncc(C#Cc3cc(C(=O)Nc4ccc(CN5CCN(C)CC5)c(C(F)(F)F)c4)cnc3C)c2c1`, the growth is reported as -76.2% (active).
Work on `COC(=O)C1CC(=O)N(C(=O)Nc2ccc(Cl)cc2Cl)C1` (stereo not given) yielded a growth of 99%.
With `COC(=O)CC(=O)C(=O)OC` the growth was 103%.
In the case of `COc1ccc(C2=NN(C(=O)c3cc(-c4ccc(C)cc4)nc4ccccc34)C(c3cc(-c4ccccc4)nn3-c3ccccc3)C2)cc1` (stereo not given), the growth is reported as 82.6%.
`O=C(Nc1cccc(Cn2c(=O)[nH]c3ccc(Oc4ncccn4)cc3c2=O)c1)c1ccc(Cl)cc1` showed a growth of 59%.
Work on `CC(=O)Nc1ccc(CC#N)cc1Br` yielded a growth of 105%.
`CC1=C[C@@H]2c3c(c(O)c(O)c4oc5cc(O)cc(O)c5c(=O)c34)[C@@H](c3cc(O)c(O)c4oc5cc(O)cc(O)c5c(=O)c34)[C@@H]2C(C)(C)C1` gave a growth of 25.4%.
Work on `Brc1c(-c2ccncc2)nc2n1CCS2` yielded a growth of 105%.
For `CC(C)(C)c1ccc(OCCOC(=O)CBr)cc1`, the growth was 97.9%.
`NC(N)=Nc1ccc(/C=C2\C=Cc3ccccc32)cc1` showed a growth of 68%.
Compound `O=C(Cc1ccccc1[N+](=O)[O-])c1ccc2c(c1)OCO2` has a growth of 104%.
For `N#Cc1c(N)nc(Nc2nc3ccccc3[nH]2)nc1-c1ccc(Cl)cc1`, the growth was 109%.
`Oc1ccc(CN(Cc2ccc(C(F)(F)F)cc2)Cc2ccc(O)c3ncccc23)c2cccnc12` showed a growth of 20.5%.
`CCC(C)C1NC(=O)C(CC(C)C)NC(=O)C(C)NC(=O)C(C(C)C)NC(=O)C(CCCCN)NC(=O)C(CC(C)C)NC(=O)C(C(C)C)NC(=O)[C@H](C)NC(=O)C(C(C)CC)NC(=O)C(CCCN=C(N)N)NC(=O)C(CCCCN)NC(=O)C(CCCN=C(N)N)NC(=O)C(CCCCN)NC(=O)C([C@H](C)CC)NC(=O)C(CCCCN)NC1=O` (stereo not given in full) was tested, and the growth was 26.7%.
`COC(=O)c1ccc(C(=Nc2ccc(N(C)C(=O)CN3CCN(C)CC3)cc2)c2c(O)[nH]c3ccc(C(=O)OC)cc23)cc1` was tested, and the growth was 27%.
For `O=C(C(=O)N1CCOCC1)c1ccc(O[C@H]2O[C@H](CO)[C@@H](O)[C@H](O)[C@@H]2O)cc1`, the growth was 97.4%.

These compounds were tested on HT29 colon in the same assay as above. Details: 10 µM unless noted.
In the case of `NCCCOc1cc2ccccc2cc1C(=O)Nc1ccc(Cl)cc1OC(=O)c1cc2ccccc2cc1OCCCN`, the growth is reported as -94.9% (active).
`CCCCCCCCCCCCCCCCNC(=S)N/N=C/c1ccc(O)cc1O` was tested, and the growth was 37%.
In the case of `CC1(C)N=C(N)N=C(N)N1c1cccc(CCCCOc2ccccc2)c1`, the growth is reported as 11.3%.
Compound `CCCC(C)c1cc(Cc2cc(Cl)cc(Cl)c2O)c(O)c(Cc2cc(Cl)cc(Cl)c2O)c1` (stereo not given) has a growth of 14.4%.
With `Oc1ccc(Br)cc1/C=N/NC(=S)NC12CC3CC(CC(C3)C1)C2` the growth was -16.7% (active).
Work on `Cc1ccc([C@@H]2C[C@H](O)Cc3ccccc3N2)s1` yielded a growth of 117%.
Compound `Cc1c(Cc2ccccc2)c(=O)oc2c(C)c(OCC(=O)n3nc(C#N)cc3N)ccc12` has a growth of 95.6%.
Work on `N#CCc1ncc(-c2ccc(C(F)(F)F)cc2)c(NC2CCCCCC2)n1` yielded a growth of 14% [100 µM].
`CCC1(CC)C(OC)NC(Br)=C(C#N)C1(C#N)C(N)=O` (stereo not given) gave a growth of 105%.
Work on `CC1(C)Oc2cc3oc(=O)ccc3cc2C[C@@H]1OCCOS(=O)(=O)c1ccc(C#N)cc1` yielded a growth of 97.2%.
`CC(C)CCCCCOC(=O)c1ccccc1SSc1ccccc1C(=O)OCCCCCC(C)C` showed a growth of 122%.
`C=C(NC(=O)[C@H](C(C)C)N(C)c1cccc2[nH]ccc12)C(=O)OC` was tested, and the growth was 99.1%.
With `O=C(NC1CCN(Cc2ccccc2)CC1)c1cc(-c2cccnc2)nc2ccc(Cl)cc12` the growth was 4.33% (active).
In the case of `Cc1c(CN(C)C)cc(C(C)C)cc1C(C)C`, the growth is reported as 86.4%.
`Nc1ccc(S(=O)(=O)c2ccc(NO)cc2)cc1` gave a growth of 101%.
`CCOC(=O)C1=C(C(F)(F)F)NC(=S)NC1CN1C(=O)c2ccccc2C1=O` (stereo not given) gave a growth of 108%.
Compound `CC(=O)NCCN` has a growth of 101%.
In the case of `COc1ccc(Cn2cc3c(c2)-c2oncc2CC3)cc1OC`, the growth is reported as 7.91% (active).
For `Cc1ccc(C(=O)Nc2ccc(CN3CCN(C)CC3)c(C(F)(F)F)c2)cc1C#Cc1cncc2ncccc12`, the growth was -89.3% (active).
Work on `Cc1nc2c(nnn2-c2ccccc2)c2nc(-c3ccc(Cl)cc3)oc(=O)c12` yielded a growth of 115%.
Compound `CC(=O)Nc1nc(C)c(C(=O)N/N=C/c2cccs2)s1` has a growth of 95%.
For `CCCC(CCC)Oc1ccc(CCCC2=C(O)c3ccccc3C(=O)C2=O)cc1`, the growth was 25.8%.
`COc1ccc(-c2cc(C#N)c(NNC(C)=O)[nH]2)cc1` showed a growth of 105%.
`CCCCCCCCCCCCCCCCCC(=O)Nc1ccc(O)cc1` showed a growth of 96.7%.
For `COc1ccc2c(N)ncc(C#Cc3cc(C(=O)Nc4ccc(CN5CCN(C)CC5)c(C(F)(F)F)c4)cnc3C)c2c1`, the growth was -78.3% (active).
Compound `COC(=O)C1CC(=O)N(C(=O)Nc2ccc(Cl)cc2Cl)C1` (stereo not given) has a growth of 101%.
In the case of `COC(=O)CC(=O)C(=O)OC`, the growth is reported as 106%.
In the case of `COc1ccc(C2=NN(C(=O)c3cc(-c4ccc(C)cc4)nc4ccccc34)C(c3cc(-c4ccccc4)nn3-c3ccccc3)C2)cc1` (stereo not given), the growth is reported as 105%.
`O=C(Nc1cccc(Cn2c(=O)[nH]c3ccc(Oc4ncccn4)cc3c2=O)c1)c1ccc(Cl)cc1` showed a growth of 40.3%.
`CC(=O)Nc1ccc(CC#N)cc1Br` was tested, and the growth was 104%.
In the case of `CC1=C[C@@H]2c3c(c(O)c(O)c4oc5cc(O)cc(O)c5c(=O)c34)[C@@H](c3cc(O)c(O)c4oc5cc(O)cc(O)c5c(=O)c34)[C@@H]2C(C)(C)C1`, the growth is reported as -19.6% (active).
`Brc1c(-c2ccncc2)nc2n1CCS2` showed a growth of 87%.
For `CC(C)(C)c1ccc(OCCOC(=O)CBr)cc1`, the growth was 104%.
Work on `NC(N)=Nc1ccc(/C=C2\C=Cc3ccccc32)cc1` yielded a growth of 36.1%.
In the case of `O=C(Cc1ccccc1[N+](=O)[O-])c1ccc2c(c1)OCO2`, the growth is reported as 102%.
With `N#Cc1c(N)nc(Nc2nc3ccccc3[nH]2)nc1-c1ccc(Cl)cc1` the growth was 95.4%.
`Oc1ccc(CN(Cc2ccc(C(F)(F)F)cc2)Cc2ccc(O)c3ncccc23)c2cccnc12` showed a growth of 11.3%.
With `CCC(C)C1NC(=O)C(CC(C)C)NC(=O)C(C)NC(=O)C(C(C)C)NC(=O)C(CCCCN)NC(=O)C(CC(C)C)NC(=O)C(C(C)C)NC(=O)[C@H](C)NC(=O)C(C(C)CC)NC(=O)C(CCCN=C(N)N)NC(=O)C(CCCCN)NC(=O)C(CCCN=C(N)N)NC(=O)C(CCCCN)NC(=O)C([C@H](C)CC)NC(=O)C(CCCCN)NC1=O` (stereo not given in full) the growth was 3.41% (active).
With `COC(=O)c1ccc(C(=Nc2ccc(N(C)C(=O)CN3CCN(C)CC3)cc2)c2c(O)[nH]c3ccc(C(=O)OC)cc23)cc1` the growth was 29.7%.
In the case of `O=C(C(=O)N1CCOCC1)c1ccc(O[C@H]2O[C@H](CO)[C@@H](O)[C@H](O)[C@@H]2O)cc1`, the growth is reported as 93.4%.
